Compound activity deposited in PubChem BioAssay by National Center for Advancing Translational Sciences (NCATS).
DT40 TDP1 CPT = DT40-hTDP1 cell growth loss with CPT; chicken DT40 Tdp1-/-;hTDP1 cells + 20 nM CPT, ATP luminescence, 48 h; Potency, µM (highest dose often 46.2 µM), actives largely listed as inhibitors; actives 12% (n = 420,000); AID 686979; also: nearly all actives have a fitted effect of over 55% in size
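Cell growth measured by CellTiter-Glo luminescence after a minimum 48 h, 37 C compound exposure with 20 nM CPT in Tdp1-knockout DT40 cells stably expressing hTDP1, seeded 400/well; qHTS titration format.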
TDP1 cell noCPT = qHTS for Inhibitors of human tyrosyl-DNA phosphodiesterase 1 (TDP1): qHTS in cells in absence of CPT. DT40 Tdp1-/- hTDP1 cells, no CPT, ATP luminescence, 48 h. Potency, µM (highest dose often 46.2 µM), most hits filed as inhibitors. actives 15% (n = 420,000); also: nearly all actives have a fitted effect of over 55% in size
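Cells were dispensed at 400 per well, compounds added by pin tool, plates incubated ≥48 hr at 37 °C, then CellTiter-Glo added for 30 min at room temperature before luminescence reading. Line: DT40 Tdp1-/- complemented with hTDP1; camptothecin omitted.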
MCF10A rerep = DNA re-replication induction in MCF 10a cells; MCF 10A DNA re-replication, Hoechst nuclear intensity, 48 h; Potency, µM (highest dose often 46.1 µM), most hits filed as activators; actives 2.9% (n = 350,000); also: nearly all actives have a fitted effect of over 50% in size
Chronic BCR inh = inhibitors of chronic active B-cell receptor signaling; Potency, µM (titrated, usually from 46.1 µM), hits mostly inhibitors; ABC-DLBCL IkBa-CBG/CBR reporter, luminescence ratio, 4 h; actives 0.05% (n = 340,000); AID 493014; active = well fitted inhibition curve with a large enough effect in the signal ratio, with a control signal flat, not every such curve was filed as active; inconclusive = small, poorly fitted or top-dose-only effect, or effect the other way, or a change in a side signal; the % refers to the signal ratio
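Concentration-response series (up to 46 uM) were applied to TMD8 dual-reporter cells for 4 h at 37C with doxycycline. Green/red ratio, after filter-overlap correction, defined %Activity; red signal alone was normalised to basal cells and zero luminescence.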
SW480 rereplic = DNA re-replication induction in SW480 cells. SW480 DNA re-replication, Hoechst DNA content imaging, 48 h. Potency, µM (top dose mostly 46.1 µM), actives largely listed as activators. actives 1.8% (n = 340,000). AID 624297; also: nearly all actives have a fitted effect of over 55% in size
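Per well, 250 cells were exposed to pinned compound for 48 hr. Nuclear DNA was visualised with Hoechst (40 min, 37 C) and total object intensity recorded by fluorescence scanning.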
IL-1B inflam inh = blocks inflammasome-driven IL-1 beta release | THP-1 LPS/ATP IL-1B secretion, AlphaLISA, 16 h; active compounds read low | activity change, % at 57.5 µM | actives 4.7% (n = 360,000) | AID 743279; in the data active = activity change below about -50%; inconclusive = mostly about -30% to -49%
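THP-1 cells pretreated 1 hr with compounds (up to 57.5 uM final), then stimulated with LPS (250 ng/mL final) plus ATP (1.25 mM final); secreted IL-1B measured by AlphaLISA after 16 hr, decreased signal indicating inhibition.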
Hits are given with their value; i = inactive; ? = inconclusive; nt = no result given; ! = a repeat was not active; [ ] = remark or other dose. An excerpt weighted towards active compounds, which were near 19% of everything screened. Unless noted, calls follow the shape of the dose curve; as a rule, active = well fitted curve in the direction sought with a large enough effect; inconclusive = small, poorly fitted or top-dose-only effect, or another doubt; inactive = no such curve, though single readings can be large; an effect the other way counts as inactive or inconclusive.

SMILES	DT40 TDP1 CPT	TDP1 cell noCPT	MCF10A rerep	Chronic BCR inh	SW480 rereplic	IL-1B inflam inh
CC(=O)N(CCc1ccccc1)c1ccc2c(c1)C1CC2CCN1C(=O)OCc1ccccc1 (configuration not stated)	8.2µM	6.51µM	nt	nt	nt	?
CCNCC(=O)N1c2ccccc2CCc2ccc(NC(=O)OCC)cc21	?	?	i	?	i	-69
O=C(CCN1C(=O)/C(=C/c2ccccc2)SC1=S)NNC(=O)c1cccnc1	i	?	i	?	i	i
Cc1c(-c2nc(-c3ccc4c(c3)[nH]c(=O)n4C)no2)cccc1[N+](=O)[O-]	i	i	nt	nt	nt	nt
NC(=NCCc1c[nH]c2ccccc12)NS(=O)(=O)c1ccc(F)cc1	?	?	i	i	i	i
CSC1=NC(C)(C)C=C(/C=C/c2ccc(Cl)cc2)N1	21µM	16µM	16µM	?	0.65µM	-101
Cc1cc(C(C)(C)C)oc1C(=O)N(CC(=O)NC1CCCC1)Cc1ccc(F)cc1	20.6µM	?	i	?	i	i
Cc1nc2nc(C)c(NS(=O)(=O)c3ccc4c(c3)CCCC4)c(=O)n2[nH]1	i	i	i	i	i	i
CCOc1ccccc1CNC(=O)C1CCN(C(=O)N2CC(CC)Oc3ccc(C)cc32)CC1 (configuration not stated)	13µM	18µM	nt	nt	nt	nt
COc1ccc(CNC(=O)C(=O)NCCC2CCCCN2S(=O)(=O)c2ccccc2)cc1 (configuration not stated)	?	?	i	i	i	i
CCN1CCN(S(=O)(=O)c2ccc(Cl)c(C(=O)NCc3nc4ccccc4[nH]3)c2)CC1	?	?	?	i	10µM	i
O=C(C1CCCN(Cc2ccccc2F)C1)N1CCCCC1 (configuration not stated)	i	i	i	i	i	i
O=C(Cc1ccc(Cl)cc1)c1c(O)cc(O)cc1O	i	i	nt	nt	nt	nt
COC(=O)c1cn(-c2nc3ccccc3s2)nn1	?	16µM	nt	nt	nt	i
CSc1cccc(NC(=O)CC(c2cccs2)N2Cc3ccccc3C2=O)c1 (configuration not stated)	16.4µM	?	nt	nt	nt	nt
CCC(c1nnnn1C(C)(C)CC)N(CCCO)Cc1cc2cccc(C)c2[nH]c1=O (configuration not stated)	i	i	i	i	i	i
CN(C)c1ccc(/C=C/c2cc(N(C)C)nc3ccccc23)cc1	1µM	0.891µM	nt	nt	nt	nt
COc1ccc(C(=O)Nc2ccc(N3CCN(c4ccccc4)CC3)c(C(=O)O)c2)cc1	i	i	nt	?	nt	nt
Cc1ccc(N2C(=N)/C(=C3/Nc4ccccc4S3)C(c3ccccc3)C2=O)cc1 (configuration not stated)	?	4.6µM	i	i	i	i
CCOC(=O)c1c(NC(=O)c2cc(Cl)ccc2Cl)sc2c1CCCC2	i	i	nt	nt	nt	nt
COc1ccc([N+](=O)[O-])cc1/C=N/NC(=O)/C(=C\c1cccs1)NC(=O)c1ccccc1	?	20.6µM	i	i	?	i
Clc1ccc(-c2csc(N/N=C\c3cccnc3)n2)cc1	?	15µM	i	i	i	i
CN1CCN(CCCNC(=O)c2cn(C3CCCCC3)c(=O)c3c2c2ccccc2n3C)CC1	i	i	i	i	i	?
CC(C)(C)OC(=O)NCCCC[C@H](NC(=O)c1[nH]cnc1C(=O)Nc1ccc(CNC(=O)OC(C)(C)C)cc1)C(=O)OC(C)(C)C	5.8µM	4.61µM	4.11µM	?	i	i
COc1ccccc1OCCCn1c(C2CC(=O)N(c3ccc(F)cc3)C2)nc2ccccc21 (configuration not stated)	?	8.2µM	nt	nt	nt	nt
SMILES	DT40 TDP1 CPT	TDP1 cell noCPT	MCF10A rerep	Chronic BCR inh	SW480 rereplic	IL-1B inflam inh
COc1ccc(-c2nc3ccc(C)cn3c2NCc2ccccc2)cc1SC1CCCCC1	13µM	23.1µM	18.4µM	?	i[9.22 µM]	i
O=c1[nH][nH]c2c1[C@H](C1CCCC1)O[C@H](CCc1ccccc1)C2	20.6µM	18.4µM	nt	nt	nt	?
Cc1nc2c(c(C)c1CCC(=O)Nc1cccc(C(F)(F)F)c1)c(=O)n(C)c(=O)n2C	?	16.4µM	nt	nt	nt	nt
COc1ccc(C(=O)Nc2ccc(S(=O)(=O)N3CCCCC3C)cc2)c(OC)c1OC (configuration not stated)	18.4µM	16.4µM	i	i	i	-59.5
CCC(C)[C@H](NS(=O)(=O)c1ccc(C)cc1)C(=O)N1CCC(C(=O)N[C@@H](Cc2ccccc2)C(=O)O)CC1 (some centres not stated)	?	i	i	i	i	i
O=C(NCc1ccco1)c1ccc2c(c1)N(Cc1ccccc1F)C(=O)c1ccccc1S2(=O)=O	i	?	nt	nt	nt	nt
COc1ccccc1NC(=O)CSC1CC(=O)N(c2ccc3c(c2)OCO3)C1=O (configuration not stated)	4.6µM	6.5µM	i	i	i	i
COc1ccc(CCC(=O)Nc2ncc(C)s2)cc1	i	i	i	i	i	i
O=C(NNc1ccnc2cc(Cl)ccc12)C1CCCCC1	0.92µM	0.651µM	i	?	i	i
COc1ccc(NC(=O)C23CC4CC(C2)CC(n2cnc(Br)n2)(C4)C3)cc1Cl	?	23µM	i	i	i	i
CC(=O)c1cccc(NC(=O)NNC(=O)c2ccc(-c3ccccc3)cc2)c1	i	i	i	i	i	i
Cc1ccc(-n2nc3c(=O)n(C(C)C(=O)NCCC4=CCCCC4)nc(C)c3c2C)cc1 (configuration not stated)	?	?	i	i	i	i
CCCCCCCCCCCCC/C=C/[C@@H](O)[C@@H](N)CO	9.2µM!	12µM!	?	i	?	i
COc1ccc(OC)c(NC(=O)CCCCCn2nnc3ccccc3c2=O)c1	?	?	i	?	i	i
Cc1cccc(NC(=O)c2ccc(NS(=O)(=O)c3cccc4cccnc34)cc2)c1	i	i	i	nt	i[1.84 µM]	i
Cc1cc(OCc2cc(C(=O)N(C)C3CCOCC3)no2)cc(C)c1Cl	?	?	i	?	i	i
COc1ccc(S(=O)(=O)N2CCC(C(=O)NN3CCCCC3)CC2)cc1OC	i	i	i	i	i	i
CC1Cc2ccccc2N1C(=O)Cn1cnc2ccccc21 (configuration not stated)	?	?	i	i	i	i
COc1cccc(CN2CCN(CC(=O)Nc3ccccc3Cl)CC2)c1	?	16.4µM	i	i	i	i
CCOc1ncccc1C(=O)NCC(c1ccco1)N1CCCCC1 (configuration not stated)	21µM	?	i	i	i	i
CCc1nn2c(-c3ccccc3OC)ccnc2c1-c1ccccc1	?	21µM	nt	nt	nt	nt
